# Reference: the supplement of paper PMC10127200
# Several values for one entry are separate records, joined by “and”; a condition that tells them apart may be missing. Identical values can stand only once. Counter-ions that a name gives are not always drawn.
# Legend:
# Experiment in all cases: Euclidean distance of Cell Painting phenotypic profile (signed KS, 77 features) to DMSO centroid (dimensionless distance); 5 or 10 uM (library dependent); higher = stronger phenotypic change vs DMSO (phenoactivity)
# Conditions in all cases: 48 h
# 786-O = system: 786-O
# Procedure, shortened: (§1)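 At 10 or 5 uM, as set by the library, and 0.1% DMSO final, compounds were applied for 48 h to five cancer lines and one healthy fibroblast line. Stained cells were imaged confocally at 20X in 9 fields per well, and Harmony extracted 77 features scored as signed Kolmogorov-Smirnov statistics against vehicle wells on the same plate. Profiles underwent plate-position correction, correlation weighting and replicate averaging at the top dose. Phenoactivity is the Euclidean distance from each such profile to the median vehicle profile.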
# A549 = system: A549
# Procedure, shortened: as §1
# DU145 = system: DU145
# Procedure, shortened: as §1
# FB = system: FB
# Procedure, shortened: as §1
# HEPG2 = system: HEPG2
# Procedure, shortened: as §1
# OVCAR4 = system: OVCAR4
# Procedure, shortened: as §1
SMILES,Euclidean distance (786-O),Euclidean distance (A549),Euclidean distance (DU145),Euclidean distance (FB),Euclidean distance (HEPG2),Euclidean distance (OVCAR4)
COC(=O)[C@]12CCC(C)(C)C[C@H]1[C@H]1C(=O)C=C3[C@@]4(C)C=C(C#N)C(=O)C(C)(C)[C@@H]4CC[C@@]3(C)[C@]1(C)CC2 [Bardoxolone Methyl],5.4,5.71,5.63,2.1,4.01,6.33
COc1cc(C(=O)OCCCCNC(=N)N)cc(OC)c1O [Leonurine],1.19,0.869,0.698,1.29,0.641,0.953
CCC[C@H](N[C@H]1CCc2cc(F)cc(F)c2C1)C(=O)Nc1cn(C(C)(C)CNCC(C)(C)C)cn1,1.07,1.25,0.825,0.705,1.07,2.26
COc1cc(CNC(=O)CCCC/C=C\C(C)C)ccc1O [Zucapsaicin],0.772,0.503,0.672,0.743,0.98,1.01
c1ccc2c(CCNc3ccc(Nc4ccncc4)cc3)c[nH]c2c1,2.61,2.76,1.77,2.87,2.65,3.75
CC[C@H]1OC(=O)[C@H](C)[C@@H](O[C@H]2C[C@@](C)(OC)[C@@H](O)[C@H](C)O2)[C@H](C)[C@@H](O[C@@H]2O[C@H](C)C[C@H](N(C)C)[C@H]2O)[C@](C)(OC)C[C@@H](C)C(=O)[C@H](C)[C@@H](O)[C@]1(C)O [Clarithromycin],0.952,0.722,0.938,0.905,0.629,0.909
CC[C@@]1(O)C(=O)OCc2c1cc1n(c2=O)Cc2cc3cc(O)ccc3nc2-1 [Hydroxy Camptothecine],3.83,4.01,3.99,3.74,3.55,2.89
COc1cc2ncnc(Nc3cccc(Cl)c3F)c2cc1OC(=O)N1CCN(C)C[C@H]1C,1.15,2.05,1.72,1.4,0.691,1.33
CN(c1ncccc1CNc1nc(Nc2ccc3c(c2)CC(=O)N3)ncc1C(F)(F)F)S(C)(=O)=O,1.25 and 2.75,3.05 and 1.62,2.34 and 1.3,3.61 and 1.66,2.58 and 1.31,3.25 and 1.45
O=C(/C=C/c1cccc(S(=O)(=O)Nc2ccccc2)c1)NO [Belinostat (PXD101)],1.71,2.39,2.38,1.82,1.99,1.12
CNNCc1ccc(C(=O)NC(C)C)cc1 [Procarbazine HCl],1.36,0.988,1.23,1.25,0.885,0.933
Cn1cc(CNCC2CCN(c3ncc(C(=O)NO)cn3)CC2)c2ccccc21,2.78,4.19,3.88,3.5,4.44,3.65
COc1cc(Cc2cnc(N)nc2N)cc(OC)c1OC [Trimethoprim],1.42,0.849,0.917,1.39,0.86,1.12
CN1CCC(=C2c3ccccc3C=Cc3ccccc32)CC1 [Cyproheptadine hydrochloride],0.781,1.06,1.24,1.89,2.26,0.968
N[C@H]1C[C@@H]1c1ccc(-c2cccc(O)c2)cc1,1.26,1.27,1.07,1.18,0.624,1.45
COc1cc2nccc(Oc3ccc(NC(=O)Nc4cc(C)on4)c(Cl)c3)c2cc1OC [Tivozanib (AV-951)],2.03,2.81,1.83,2.67,2.21,2.39
C[C@@H](N)[C@H]1CC[C@H](C(=O)Nc2ccncc2)CC1,3.12,3.33,3.45,2.59,1.02,3.15
Cc1ccc(N(CC2=NCCN2)c2cccc(O)c2)cc1 [Phentolamine Mesylate],1.55,0.595,0.949,1.19,1.72,1.1
c1cc(-c2cnn3cc(-c4ccc(N5CCNCC5)cc4)cnc23)c2cccnc2c1,5.15,5.05,4.45,6.55,5.9,6.68
CCOC(=O)[C@H](CCc1ccccc1)N[C@@H](C)C(=O)N1CCC[C@H]1C(=O)O [Enalapril Maleate],1.04,0.697,0.694,0.816,0.78,1.28
COC(=O)c1cc(OC)c2c(c1-c1c(C(=O)OC)cc(OC)c3c1OCO3)OCO2 [Bifendate],1.36,1.51,0.627,1.22,0.392,1.35
CS(=O)(=O)N1CCN(Cc2cc3nc(-c4cccc5[nH]ncc45)nc(N4CCOCC4)c3s2)CC1,2.85,2.71,1.63,2.18,1.4,1.83
COc1ccc(CC(C)(C)NC[C@H](O)c2cc(O)cc3c2OCC(=O)N3)cc1 [Olodaterol hydrochloride],1.07,0.364,1.21,1.12,0.379,1.1
N#Cc1cc(NC(=O)C(=O)O)c(Cl)c(NC(=O)C(=O)O)c1 [Lodoxamide Tromethamine],1.61,1.34,0.792,1.06,0.894,1.01
CCCCS(=O)(=O)N[C@@H](Cc1ccc(OCCCCC2CCNCC2)cc1)C(=O)O [Tirofiban Hydrochloride],1,1.07,1.77,1.22,0.871,1.39
